Where a name gives a salt, the structure may show the parent alone.
Tests used:
Assay in all cases: phenotypically active (imaging signature differs from DMSO and reproducible) at any of 0.3-9 uM (binary (1 = active, 0 = inactive)); higher = active
Details in all cases: treatment time: 24 h
[1] = test system: A549-ACTB-RAB5A
How it was run: (§1)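 Live-cell features were measured per well and normalised to solvent control wells after fifteen gene-edited A549, HepG2 and WPMY1 reporter lines had been treated for 24 h at 0.3, 1, 3 or 9 µM in four wells each. A condition was deviating when ≥3 of 4 wells sat beyond the 95th percentile of control Euclidean distances. It was reproducible when the median replicate Pearson correlation exceeded the 95th percentile of non-replicates. Phenotypic activity demanded both.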

[2] = test system: A549-CANX-COX4
How it was run: as §1

[3] = test system: A549-GM130-SQSTM1
How it was run: as §1

[4] = test system: A549-TP53BP1-CLTA
How it was run: as §1

[5] = test system: A549-TUBA1B-RELA
How it was run: as §1

[6] = test system: HepG2-ACTB-RAB5A
How it was run: as §1

[7] = test system: HepG2-CANX-COX4
How it was run: as §1

[8] = test system: HepG2-GM130-SQSTM1
How it was run: as §1

[9] = test system: HepG2-TP53BP1-CLTA
How it was run: as §1

[10] = test system: HepG2-TUBA1B-RELA
How it was run: as §1

[11] = test system: WPMY1-ACTB-RAB5A
How it was run: as §1

[12] = test system: WPMY1-CANX-COX4
How it was run: as §1

[13] = test system: WPMY1-GM130-SQSTM1
How it was run: as §1

[14] = test system: WPMY1-TP53BP1-CLTA
How it was run: as §1

[15] = test system: WPMY1-TUBA1B-RELA
How it was run: as §1

Measured: phenotypically active

COc1cc(O)c2c(c1C1CCCN1)OC(c1ccc(O)cc1)CC2 (stereo not given) [Vochysine (4 dia/énantio)]
inactive: [1] 0 | [2] 0 | [3] 0 | [4] 0 | [5] 0 | [6] 0 | [7] 0 | [8] 0 | [9] 0 | [10] 0 | [11] 0 | [12] 0 | [13] 0 | [14] 0 | [15] 0

CCN(Cc1ccncc1)C(=O)C(CO)c1ccccc1 (stereo not given) [tropicamide]
inactive: [1] 0 | [2] 0 | [3] 0 | [4] 0 | [5] 0 | [6] 0 | [7] 0 | [8] 0 | [9] 0 | [10] 0 | [11] 0 | [12] 0 | [13] 0 | [14] 0 | [15] 0

CCOc1ccccc1OCCN[C@H](C)Cc1ccc(OC)c(S(N)(=O)=O)c1 [tamsulosin]
inactive: [1] 0 | [2] 0 | [3] 0 | [4] 0 | [5] 0 | [6] 0 | [7] 0 | [8] 0 | [9] 0 | [10] 0 | [11] 0 | [12] 0 | [13] 0 | [14] 0 | [15] 0

Cn1cnc([N+](=O)[O-])c1Sc1ncnc2nc[nH]c12 [azathioprine]
inactive: [1] 0 | [2] 0 | [3] 0 | [4] 0 | [5] 0 | [6] 0 | [7] 0 | [8] 0 | [9] 0 | [10] 0 | [11] 0 | [12] 0 | [13] 0 | [14] 0 | [15] 0

Cc1ccccc1C(OCCN(C)C)c1ccccc1 (stereo not given) [orphenadrine]
inactive: [1] 0 | [2] 0 | [3] 0 | [4] 0 | [5] 0 | [6] 0 | [7] 0 | [8] 0 | [9] 0 | [10] 0 | [11] 0 | [12] 0 | [13] 0 | [14] 0 | [15] 0

C=C(C)[C@@H]1CC[C@]2(C(=O)O)CC[C@]3(C)[C@H](CC[C@@H]4[C@@]5(C)CC[C@H](O)C(C)(C)[C@@H]5CC[C@]43C)[C@@H]12 [betulinic-acid]
inactive: [1] 0 | [2] 0 | [3] 0 | [4] 0 | [5] 0 | [6] 0 | [7] 0 | [8] 0 | [9] 0 | [10] 0 | [11] 0 | [12] 0 | [13] 0 | [14] 0 | [15] 0

Nn1nnc2ccccc21
inactive: [1] 0 | [2] 0 | [3] 0 | [4] 0 | [5] 0 | [6] 0 | [7] 0 | [8] 0 | [9] 0 | [10] 0 | [11] 0 | [12] 0 | [13] 0 | [14] 0 | [15] 0

C/N=C(\NC#N)NCCSCc1nc[nH]c1C [cimetidine]
inactive: [1] 0 | [2] 0 | [3] 0 | [4] 0 | [5] 0 | [6] 0 | [7] 0 | [8] 0 | [9] 0 | [10] 0 | [11] 0 | [12] 0 | [13] 0 | [14] 0 | [15] 0

CSc1ccc(C(=O)c2[nH]c(=O)[nH]c2C)cc1 [Enoximone]
inactive: [1] 0 | [2] 0 | [3] 0 | [4] 0 | [5] 0 | [6] 0 | [7] 0 | [8] 0 | [9] 0 | [10] 0 | [11] 0 | [12] 0 | [13] 0 | [14] 0 | [15] 0

O=C(O)c1c(Sc2ccccc2)c2cc(Cl)ccc2n1Cc1ccc(Cl)cc1
inactive: [1] 0 | [2] 0 | [3] 0 | [4] 0 | [5] 0 | [6] 0 | [7] 0 | [8] 0 | [9] 0 | [10] 0 | [11] 0 | [12] 0 | [13] 0 | [14] 0 | [15] 0

CC(C)(C)NC[C@H](O)COc1cccc2c1CCCC2=O [levobunolol]
inactive: [1] 0 | [2] 0 | [3] 0 | [4] 0 | [5] 0 | [6] 0 | [7] 0 | [8] 0 | [9] 0 | [10] 0 | [11] 0 | [12] 0 | [13] 0 | [14] 0 | [15] 0

C[C@]12CC[C@@H]3c4ccc(O)cc4CC[C@H]3[C@@H]1CC[C@@H]2O [estradiol]
inactive: [1] 0 | [2] 0 | [3] 0 | [4] 0 | [5] 0 | [6] 0 | [7] 0 | [8] 0 | [9] 0 | [10] 0 | [11] 0 | [12] 0 | [13] 0 | [14] 0 | [15] 0

CCN(c1ccccc1)c1cc(NC)[n+](C)c(C)n1
inactive: [1] 0 | [2] 0 | [3] 0 | [4] 0 | [5] 0 | [6] 0 | [7] 0 | [8] 0 | [9] 0 | [10] 0 | [11] 0 | [12] 0 | [13] 0 | [14] 0 | [15] 0

OCC(CO)N[C@H]1C[C@](O)(CO)[C@@H](O)[C@H](O)[C@H]1O [Voglibose]
inactive: [1] 0 | [2] 0 | [3] 0 | [4] 0 | [5] 0 | [6] 0 | [7] 0 | [8] 0 | [9] 0 | [10] 0 | [11] 0 | [12] 0 | [13] 0 | [14] 0 | [15] 0

CNC(=O)COC(=O)NCCC1CCN(c2cccc(C)n2)CC1
inactive: [1] 0 | [2] 0 | [3] 0 | [4] 0 | [5] 0 | [6] 0 | [7] 0 | [8] 0 | [9] 0 | [10] 0 | [11] 0 | [12] 0 | [13] 0 | [14] 0 | [15] 0

O=C(O)CCc1ccccc1 [Hydrocinnamic acid]
inactive: [1] 0 | [2] 0 | [3] 0 | [4] 0 | [5] 0 | [6] 0 | [7] 0 | [8] 0 | [9] 0 | [10] 0 | [11] 0 | [12] 0 | [13] 0 | [14] 0 | [15] 0

C[C@H]1[C@H](C)CC[C@]2(C(=O)O)CC[C@]3(C)C(=CC[C@@H]4[C@@]5(C)CC[C@H](O)C(C)(C)[C@@H]5CC[C@]43C)[C@H]12 [Ursolic acid]
inactive: [1] 0 | [2] 0 | [3] 0 | [4] 0 | [5] 0 | [6] 0 | [7] 0 | [8] 0 | [9] 0 | [10] 0 | [11] 0 | [12] 0 | [13] 0 | [14] 0 | [15] 0

CN(N=O)C(=O)N[C@@H](C=O)[C@@H](O)[C@H](O)[C@H](O)CO.CN(N=O)C(=O)N[C@H]1C(O)O[C@H](CO)[C@@H](O)[C@@H]1O [streptozotocin]
inactive: [1] 0 | [2] 0 | [3] 0 | [4] 0 | [5] 0 | [6] 0 | [7] 0 | [8] 0 | [9] 0 | [10] 0 | [11] 0 | [12] 0 | [13] 0 | [14] 0 | [15] 0

CC1(C)[C@@H](O)CC[C@]2(C)[C@H]3C(=O)C=C4[C@@H]5C[C@@](C)(C(=O)O)CC[C@]5(C)CC[C@@]4(C)[C@]3(C)CC[C@@H]12 [Glycyrrhetinic Acid]
inactive: [1] 0 | [2] 0 | [3] 0 | [4] 0 | [5] 0 | [6] 0 | [7] 0 | [8] 0 | [9] 0 | [10] 0 | [11] 0 | [12] 0 | [13] 0 | [14] 0 | [15] 0

Cc1ccccc1Sc1ccc(/C=C2/SC(=S)NC2=O)cc1[N+](=O)[O-]
inactive: [1] 0 | [2] 0 | [3] 0 | [4] 0 | [5] 0 | [6] 0 | [7] 0 | [8] 0 | [9] 0 | [10] 0 | [11] 0 | [12] 0 | [13] 0 | [14] 0 | [15] 0

CCc1cccc2c3c([nH]c12)C(CC)(CC(=O)O)OCC3 (stereo not given) [etodolac]
inactive: [1] 0 | [2] 0 | [3] 0 | [4] 0 | [5] 0 | [6] 0 | [7] 0 | [8] 0 | [9] 0 | [10] 0 | [11] 0 | [12] 0 | [13] 0 | [14] 0 | [15] 0

COc1ccc2c(c1)c(CC(=O)O)c(C)n2C(=O)c1ccc(Cl)cc1 [indomethacin]
inactive: [1] 0 | [2] 0 | [3] 0 | [4] 0 | [5] 0 | [6] 0 | [7] 0 | [8] 0 | [9] 0 | [10] 0 | [11] 0 | [12] 0 | [13] 0 | [14] 0 | [15] 0

CN(C)CCCSc1ccccc1NC(=O)/C=C/c1ccccc1 [Cinanserin hydrochloride]
inactive: [1] 0 | [2] 0 | [3] 0 | [4] 0 | [5] 0 | [6] 0 | [7] 0 | [8] 0 | [9] 0 | [10] 0 | [11] 0 | [12] 0 | [13] 0 | [14] 0 | [15] 0
